Experimental findings from PubChem BioAssay (NCATS) are described below.

The structures appear in SMILES notation. Activity calls are given as the source filed them. Calls follow the shape of the dose curve; as a rule, active = well fitted curve in the direction sought with a large enough effect; inconclusive = small, poorly fitted or top-dose-only effect, or another doubt; inactive = no such curve, though single readings can be large or run the other way.

Sequence of Thyrotropin receptor (Homo sapiens) (P16473 whole entry, looked up): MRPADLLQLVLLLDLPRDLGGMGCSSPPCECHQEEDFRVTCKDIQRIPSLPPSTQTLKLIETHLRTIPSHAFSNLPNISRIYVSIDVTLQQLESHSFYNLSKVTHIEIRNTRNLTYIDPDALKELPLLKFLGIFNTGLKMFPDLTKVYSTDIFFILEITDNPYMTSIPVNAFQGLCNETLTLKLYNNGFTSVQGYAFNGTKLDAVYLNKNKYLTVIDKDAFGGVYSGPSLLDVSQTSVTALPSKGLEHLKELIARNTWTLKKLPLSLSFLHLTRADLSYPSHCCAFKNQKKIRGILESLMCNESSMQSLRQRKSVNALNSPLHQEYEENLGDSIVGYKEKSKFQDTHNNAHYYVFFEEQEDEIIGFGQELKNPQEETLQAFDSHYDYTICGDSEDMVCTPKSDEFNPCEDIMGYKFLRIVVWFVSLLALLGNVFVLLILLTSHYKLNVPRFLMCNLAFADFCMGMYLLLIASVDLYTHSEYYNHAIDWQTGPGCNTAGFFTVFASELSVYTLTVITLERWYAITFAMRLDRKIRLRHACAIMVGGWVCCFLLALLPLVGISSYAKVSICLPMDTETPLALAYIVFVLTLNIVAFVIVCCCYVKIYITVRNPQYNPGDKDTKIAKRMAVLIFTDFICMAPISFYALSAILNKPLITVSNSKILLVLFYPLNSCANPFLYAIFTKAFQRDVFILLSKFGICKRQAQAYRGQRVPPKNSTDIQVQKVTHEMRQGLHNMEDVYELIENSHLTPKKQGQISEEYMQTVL

This test has as its target Thyrotropin receptor (Homo sapiens) (UniProt P16473). Kind of test: qHTS Assay for Antagonists of the Thyroid Stimulating Hormone Receptor (AID 488980). As to conditions: TSHR-expressing cells, cAMP antagonist read-out; series mostly up to 57.5 µM. The text has this: TSH is an alpha/beta heterodimeric glycoprotein hormone secreted from the anterior pituitary gland which belongs to the glycoprotein hormone family. The actions of TSH are mediated by a seven-transmembrane receptor, which upon TSH binding couples preferentially to the G-alpha (s) protein (Gs), resulting in activation of adenylate cyclase and increase in cyclic adenosine 3', 5' monophosphate (cAMP). The TSH receptor (THSR) is mainly expressed in thyroid follicular cells and regulates their growth and function. This cell based assay was conducted on a TSHR transfected HEK 293 cell line, measuring cAMP stimulation using antibody-based Homogeneous Time Resolved Fluorescence (HTRF).
Our goal is to identify small molecules that will inhibit (antagonize) the thyroid-stimulating hormone receptor (TSHR), a member of the 7 transmembrane-spanning receptor (7TMR) family of cell surface receptors. TSHR-mediated hyperthyroidism is important in thyroid pathology. The development of small molecule antagonists of TSHR may lead to therapeutic approaches for TSHR-mediated hyperthyroidism caused by constitutively activating mutations or stimulating auto-antibodies associated with Graves' disease. Graves' disease is the leading cause of hyperthyroidism and is caused by autoantibodies that stimulate TSHR (TsAbs) causing thyroid growth and unregulated overproduction of thyroid hormones and existing treatments have liabilities (agranulocytosis). In addition, TSHRs are known to be expressed in multiple extrathyroidal tissues including bone, brain, kidney, testis, fat and cells of the immune system but the role of the TSHR in these tissues is not clear. Therefore, TSHR antagonists/inverse agonists could be used as probes of extrathyroidal TSHR function. Finally, TSHR inverse agonists, which are a subclass of antagonists that inhibit agonist-independent (or basal or constitutive) TSHR signaling, could be used to inhibit TSH-independent signaling in patients with recurrent or metastatic thyroid cancer who are receiving thyroid hormone to suppress TSH.
An anti cAMP antibody contains a fluorescent cryptate tag (excitation 337 nm; emission 620 nm) and the acceptor is cAMP-d2 (excitation 620 nm; emission 665 nm). When antibody and cAMP-d2 interact and are excited by a 337 nm light, a FRET occurs resulting in emission at 665 nm. The assay is competition between cAMP-d2 and cAMP (from the cell lysate). The homogeneous protocol allows for one step dispense after stimulation that is automation friendly.
Step, Parameter, Value, Description
1, Cells, 3 uL, 2000 TSHR freshly harvested cells/well 1536 TC treated White solid bottom plate (Cells resuspended in 10 mM HEPES buffered HBSS and 70 uM RO 20-1724)
2, Compound, 23 nL, Libraries and controls
3, Compound, 1 uL, EC80 TSH (4 nM final)
5, Reagent, 2 uL, cAMP antibody diluted 1:20 in lysis buffer
6, Time, 30 minutes, Room temperature
7, Detector, HTRF settings, Viewlux
`N[C@H](CO)C(=O)O`: the outcome was inactive. With `Oc1ccc(O)cc1`, the outcome was inactive. Turning to `O=C1CCC(c2ccc(-n3ccnc3)cc2)=NN1`, the result was inactive.

For the molecule `CCC(NC(C)C)C(O)c1ccc(O)c(O)c1` (stereo unspecified), the result was inactive. With `COc1cc(NS(C)(=O)=O)ccc1Nc1c2ccccc2nc2ccccc12`, the result was inactive. In the case of `O=C(O)c1cc2cc(Cc3cccnc3)ccc2o1`, the outcome was inactive. The value for `COc1cc(-c2ccc(=O)[nH]n2)ccc1OC(F)F` was “inactive”; that for `C[C@@H]1C(=O)NC2=Nc3cccc(Cl)c3CN21` was “inactive”. Consider `C[C@]12CC[C@@H]3c4ccc(O)cc4CC[C@H]3[C@@H]1CC[C@@H]2O`, for which the outcome was inactive. As for `COC(=O)[C@H]1[C@H]2C[C@H]3c4[nH]c5ccccc5c4CCN3C[C@H]2CC[C@@H]1O`, the outcome was inactive. As to `CN=C(NC#N)Nc1ccc(C2=NNC(=O)CC2C)cc1` (stereo unspecified), the outcome was inactive. Turning to `Nc1cc(Cl)c(NC2=NCCN2)c(Cl)c1`, the outcome was inactive. The value for `CNCCC(Oc1ccccc1C)c1ccccc1` (stereo unspecified) was “inactive”. Regarding `CCCn1c(=O)[nH]c(=O)c2[nH]cnc21`, the result was inactive. On to `CC1(C)CCC(NC(=O)[C@@H](N)CCC(=O)O)CC1`, for which the outcome was inactive. In the case of `C[N+]1(CCCCC[N+]2(C)CCCC2)CCCC1`, the result was inactive. As for `CNCCC=C1c2ccccc2CCc2ccccc21`, the outcome was inactive. Consider `N[C@@H](Cc1cnc[nH]1)C(=O)O`, for which the outcome was inactive. Regarding `CN1C2CCC1CC(OC(=O)c1c[nH]c3ccccc13)C2` (stereo unspecified), the result was inactive. For `C1CCc2nnnn2CC1`, the outcome was inactive. For the molecule `CC(C)COC(=O)OCN1C(=O)CN(CCN2CC(=O)N(COC(=O)OCC(C)C)C(=O)C2)CC1=O`, the outcome was inactive.
